Results on 24 molecules are retold here after PubChem BioAssay.

Values joined by “and” are separate entries in the source; they are usually repeats but may differ in a detail not shown here. Equal values may be shown once. A number with no mark means an inactive call. Active and inactive are the calls of the source. Cut-off read from the data, not from the text of the source, unless noted: active = inhibition above about 30%; inactive = the rest.

Assay [1] concerns the target Nuclear receptor coactivator 3 (Homo sapiens) (UniProt Q9Y6Q9). Nature of the assay: NCOA3 GAL4-fusion reporter inhibition – cell-based, luminescence, quadruplicate, confirmation (AID 588792;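 active = mean inhibition over 43.08%, the solvent-only control mean plus 3 SD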;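 note: 0% = DMSO treated cells and 100% = gossypol at 36 µM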). The note with it: HEK293 GAL4-SRC3 luciferase reporter, at 3.6 µM, hits give high values.
Assay [2] deals with transactivating tegument protein VP16 (Human herpesvirus 1), Gal4-VP16 luciferase reporter. The assay can be described thus: repression of VP16-driven luciferase reporter – cell-based, luminescence, high throughput, counter-screen for SRC3 inhibitor project (AID 588794). The note with it: mammalian cells, at 3.6 µM, hits give high values. On the technique in general: In a reporter assay the amount or activity of a reporter protein is the signal.

Assay [3] concerns the target Nuclear receptor coactivator 1 (Homo sapiens) (UniProt Q15788). The assay can be described thus: NCOA1 GAL4-fusion reporter inhibition – cell-based, luminescence, quadruplicate, confirmation (AID 588820;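 active = mean inhibition above 46.68%, the untreated control wells mean plus 3 SD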;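 note: 0% = DMSO wells and 100% = gossypol 36 µM treated wells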). The note with it: HEK293 GAL4-SRC1 luciferase reporter, at 3.6 µM, hits give high values.
The nature of assay [4]: repression of VP16-driven luciferase reporter – cell-based, luminescence, high throughput, counter-screen for SRC1 inhibitor project (AID 588824; in the data active = inhibition above about 25%). The following applies: cell-based VP16 transactivation luciferase luminescence; at 3.6 µM; hits give high values.

Sequence of Nuclear receptor coactivator 3 (Homo sapiens) (Q9Y6Q9 whole entry, looked up, the tested form may be a part): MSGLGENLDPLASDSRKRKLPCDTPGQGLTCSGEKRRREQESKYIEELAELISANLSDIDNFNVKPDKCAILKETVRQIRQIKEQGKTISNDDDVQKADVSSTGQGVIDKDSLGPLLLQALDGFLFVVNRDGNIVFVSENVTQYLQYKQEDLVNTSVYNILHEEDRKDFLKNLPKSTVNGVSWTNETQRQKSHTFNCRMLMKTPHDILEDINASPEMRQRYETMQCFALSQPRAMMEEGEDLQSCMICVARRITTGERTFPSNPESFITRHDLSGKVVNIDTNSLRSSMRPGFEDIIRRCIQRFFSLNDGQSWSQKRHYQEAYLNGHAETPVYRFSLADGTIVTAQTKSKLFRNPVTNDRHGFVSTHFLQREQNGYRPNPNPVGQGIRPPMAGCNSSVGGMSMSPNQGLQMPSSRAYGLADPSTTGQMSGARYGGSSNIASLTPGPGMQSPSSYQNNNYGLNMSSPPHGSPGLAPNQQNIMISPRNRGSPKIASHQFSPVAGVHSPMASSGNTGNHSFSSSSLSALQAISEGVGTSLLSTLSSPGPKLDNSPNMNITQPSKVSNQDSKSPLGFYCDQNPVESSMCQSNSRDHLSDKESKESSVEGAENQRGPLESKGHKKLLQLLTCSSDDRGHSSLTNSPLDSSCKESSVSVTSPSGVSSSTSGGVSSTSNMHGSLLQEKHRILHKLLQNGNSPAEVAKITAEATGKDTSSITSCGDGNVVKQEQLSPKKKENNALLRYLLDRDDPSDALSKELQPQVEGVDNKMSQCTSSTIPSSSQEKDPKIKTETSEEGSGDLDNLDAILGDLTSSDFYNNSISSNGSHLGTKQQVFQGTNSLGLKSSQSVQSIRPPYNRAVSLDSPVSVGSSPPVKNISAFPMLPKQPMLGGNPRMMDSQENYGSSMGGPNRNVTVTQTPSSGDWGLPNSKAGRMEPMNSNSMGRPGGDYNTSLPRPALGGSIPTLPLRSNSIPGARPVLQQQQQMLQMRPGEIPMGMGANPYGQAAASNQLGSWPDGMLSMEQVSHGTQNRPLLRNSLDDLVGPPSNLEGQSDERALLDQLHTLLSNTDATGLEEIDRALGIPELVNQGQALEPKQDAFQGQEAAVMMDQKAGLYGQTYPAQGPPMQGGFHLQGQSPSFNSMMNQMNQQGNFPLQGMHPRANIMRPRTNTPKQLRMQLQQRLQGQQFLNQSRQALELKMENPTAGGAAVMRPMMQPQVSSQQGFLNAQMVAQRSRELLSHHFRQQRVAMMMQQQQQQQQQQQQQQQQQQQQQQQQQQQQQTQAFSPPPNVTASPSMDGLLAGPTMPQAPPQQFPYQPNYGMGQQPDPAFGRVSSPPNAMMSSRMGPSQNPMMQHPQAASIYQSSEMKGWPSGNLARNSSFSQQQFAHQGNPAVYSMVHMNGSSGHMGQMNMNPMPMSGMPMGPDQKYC
Sequence of Nuclear receptor coactivator 1 (Homo sapiens) (Q15788 whole entry, looked up, the tested form may be a part): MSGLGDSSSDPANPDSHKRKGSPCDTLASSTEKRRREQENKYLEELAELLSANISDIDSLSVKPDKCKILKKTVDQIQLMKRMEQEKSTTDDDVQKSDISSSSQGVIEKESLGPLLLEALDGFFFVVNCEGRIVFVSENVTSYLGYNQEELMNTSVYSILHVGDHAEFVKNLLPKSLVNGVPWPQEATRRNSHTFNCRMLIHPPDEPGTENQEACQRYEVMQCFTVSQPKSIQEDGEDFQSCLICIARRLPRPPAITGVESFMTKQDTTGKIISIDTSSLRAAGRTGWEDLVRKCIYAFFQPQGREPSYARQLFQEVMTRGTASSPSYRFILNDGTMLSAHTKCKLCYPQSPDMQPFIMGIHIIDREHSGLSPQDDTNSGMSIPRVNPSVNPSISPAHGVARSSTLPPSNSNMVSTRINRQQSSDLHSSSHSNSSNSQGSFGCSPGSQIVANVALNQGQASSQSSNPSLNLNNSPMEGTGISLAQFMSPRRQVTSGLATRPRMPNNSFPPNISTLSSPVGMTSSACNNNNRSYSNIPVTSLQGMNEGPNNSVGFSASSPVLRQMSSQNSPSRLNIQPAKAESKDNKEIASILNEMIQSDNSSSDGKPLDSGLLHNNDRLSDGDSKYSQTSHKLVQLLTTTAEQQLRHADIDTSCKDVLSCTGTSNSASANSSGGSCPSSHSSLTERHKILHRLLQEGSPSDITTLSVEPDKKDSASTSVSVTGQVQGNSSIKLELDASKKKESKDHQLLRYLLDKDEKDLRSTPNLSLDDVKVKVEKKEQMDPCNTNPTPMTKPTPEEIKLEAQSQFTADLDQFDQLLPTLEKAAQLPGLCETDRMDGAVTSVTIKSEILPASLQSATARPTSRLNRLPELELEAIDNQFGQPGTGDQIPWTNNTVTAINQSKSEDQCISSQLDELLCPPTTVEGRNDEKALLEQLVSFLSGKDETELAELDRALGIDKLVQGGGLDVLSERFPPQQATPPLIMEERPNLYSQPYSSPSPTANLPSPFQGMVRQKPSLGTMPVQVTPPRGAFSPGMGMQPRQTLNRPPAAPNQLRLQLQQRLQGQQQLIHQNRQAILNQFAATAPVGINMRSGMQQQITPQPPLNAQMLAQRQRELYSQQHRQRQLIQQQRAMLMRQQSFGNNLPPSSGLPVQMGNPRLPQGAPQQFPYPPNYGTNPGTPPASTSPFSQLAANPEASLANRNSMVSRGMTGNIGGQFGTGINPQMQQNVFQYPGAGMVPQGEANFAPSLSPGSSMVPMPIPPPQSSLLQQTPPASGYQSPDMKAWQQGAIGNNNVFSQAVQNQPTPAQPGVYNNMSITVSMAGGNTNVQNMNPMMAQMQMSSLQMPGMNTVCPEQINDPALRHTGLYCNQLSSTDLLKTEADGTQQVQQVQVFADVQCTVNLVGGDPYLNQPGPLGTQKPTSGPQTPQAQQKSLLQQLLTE

Take `CN(C)C=Nc1c(C(=O)c2ccccc2)sc2nccc(N(C)C)c12`: the inhibition (as a rule, the drop in the measured response relative to a control, in per cent) in assay [1] was 20.3%; in assay [2] it was 16.3%; in assay [3], 30.8%; in assay [4] it was 16.9%.

Regarding `CCOC(=O)CC(=O)CSc1nccc(-c2cccnc2)n1`, the inhibition in assay [1] was 37.5%; in assay [2], 15.3%; in assay [3] it was 16.4%; in assay [4], 10.1%.

Consider `Fc1ccc(NC(=S)NNc2ncc(C(F)(F)F)cc2Cl)c(F)c1`, for which the inhibition in assay [1] was 4.99%; in assay [2], 23%; in assay [3], 15.9%; in assay [4], 29.1% (active).

As for `COc1ccc(C(C(=O)NC2CCCCC2)N(C(=O)CCl)c2ccc(C)cc2)cc1` (stereo unspecified), the inhibition is 71.8% (active) in assay [1], 52.9% (active) in assay [2], 35.7% in assay [3] and 49.2% (active) in assay [4].

In the case of `COc1cc2oc(=O)cc(-c3ccc(-c4ccc(CO)cc4)cc3)c2c(OC)c1OC`, the inhibition is 45.9% (active) in assay [1], 28.3% in assay [2], 32.9% in assay [3] and 32.5% (active) in assay [4].

For `Nc1nc(=O)n(C2OC(CO)C(O)C2O)cc1F` (stereo unspecified), the inhibition was 13.6% in assay [1], 31.5% (active) in assay [2], 40.1% in assay [3] and 38.9% (active) in assay [4].

As for `CCc1ccc(-c2cc(C(F)(F)F)n3nc(C(=O)Nc4cnn(Cc5ccc(C)cc5)c4)cc3n2)s1`, the inhibition in assay [1] is 10.1%; in assay [2], 9.55%; in assay [3], -3.69%; in assay [4], 7.47%.

Take `CC(C)n1cc(/C=C/c2cc[n+](C)cc2)c2ccccc21`: the inhibition in assay [1] was 14%; in assay [2], 21%; in assay [3], 16.8%; in assay [4], 30.3% (active).

With `Cn1c2c(c(=O)n(C)c1=O)C(C(F)(F)F)(C(F)(F)F)N=C(C1CCCCC1)N2`, the inhibition in assay [1] is 11.5%; in assay [2] it was 20.6%; in assay [3], 10.2%; in assay [4], 12.8%.

Take `O=C(CCCOc1ccc(Cl)cc1Cl)N/N=C/c1ccccc1O`: the inhibition in assay [1] was 26.1%; in assay [2], 22.3%; in assay [3], 29.5%; in assay [4] it was 15.2%.

Take `COc1ccc2c(c1OC)C(=O)N1c3ccccc3C(=O)N(c3ccc(F)cc3)C21` (stereo unspecified): the inhibition was 7.69% in assay [1], 4.54% in assay [2], -3.13% in assay [3] and 3.89% in assay [4].

With `C(C#CCCCCCCCCC[n+]1ccccc1)#CCCCCCCCCC[n+]1ccccc1`, the inhibition in assay [1] was 58.9% (active) and 59.3% (active); in assay [2], 70.3% (active) and 74.5% (active); in assay [3] it was 41.7%; in assay [4] it was 73.4% (active).

Regarding `CCCCC(=O)NC(c1cccs1)c1cc(Cl)c2cccnc2c1O` (stereo unspecified), the inhibition in assay [1] is 44.5% (active); in assay [2] it was 40.6% (active); in assay [3], 27.5%; in assay [4], 49.9% (active).

As to `O=C(N/N=C\c1c(O)ccc2ccccc12)c1cncc(Br)c1`, the inhibition in assay [1] is 83% (active); in assay [2], 84% (active); in assay [3], 77.7% (active); in assay [4], 80.5% (active).

In the case of `CC(C)(C)c1ccc(/C=C2\SC(=O)N(CCNC(=O)c3cccc(S(=O)(=O)N4CCOCC4)c3)C2=O)cc1`, the inhibition in assay [1] is -11.1%; in assay [2], -19.8%; in assay [3], -58.1%; in assay [4], -59.9%.

Regarding `COc1ccc(Nc2ncnc3ccc(Br)cc23)cc1OC`, the inhibition in assay [1] was 61.3% (active); in assay [2], 40.6% (active); in assay [3] it was 50.7% (active); in assay [4], 42.2% (active).

With `CNC(=O)c1ccc(NC(=O)C2CCN(c3ncnc4sc(C)c(C)c34)CC2)cc1`, the inhibition in assay [1] is 51.6% (active); in assay [2], 35.5% (active); in assay [3], 48.7% (active); in assay [4], 30% (active).

In the case of `CC(C)c1ccc(-c2csc(NC(=O)c3cccs3)c2C(=O)O)cc1`, the inhibition in assay [1] is 8.33%; in assay [2] it was 18.6%; in assay [3], -2.31%; in assay [4], 33.9% (active).

As for `O=C(/C=C/c1ccc(Cl)cc1)NC(=S)Nc1ccc(NC(=O)c2ccco2)cc1`, the inhibition was 29.7% in assay [1], 63.8% (active) in assay [2], 45.1% in assay [3] and 65% (active) in assay [4].

Take `Cc1nc(N2CCC(C(N)=O)CC2)c2c(-c3cccs3)csc2n1`: the inhibition in assay [1] was 38%; in assay [2], 25.8%; in assay [3] it was 34.9%; in assay [4], 18.9%.

Regarding `CC1=C(C(=O)OCc2ccc3c(c2)OCO3)C(c2ccccc2)NC(=O)N1` (stereo unspecified), the inhibition was 78.7% (active) in assay [1], 59.2% (active) in assay [2], 68.9% (active) in assay [3] and 61.8% (active) in assay [4].

As for `O=C(NC(=S)Nc1ccc(N2CCN(C(=O)c3ccccc3)CC2)cc1)c1cccs1`, the inhibition in assay [1] was 25.8%; in assay [2] it was 23.8%; in assay [3], 16%; in assay [4], 14.3%.

Turning to `Cc1cc(C)c2c(N)c3ccccc3nc2n1`, the inhibition in assay [1] was 15.2%; in assay [2], 54.6% (active); in assay [3] it was 3.44%; in assay [4], 53.4% (active).

Turning to `CCOC(=O)C(=Cc1cc(=O)c(OC)co1)C(=O)OCC`, the inhibition in assay [1] is 48.6% (active); in assay [2], 52.1% (active); in assay [3] it was -0.65%; in assay [4], 53.4% (active).
